Assay outcomes deposited in PubChem by National Center for Advancing Translational Sciences (NCATS).
ATXN2 expr inh – ATXN2 expression inhibition | 360,000 compounds, 0.72% hits | HEK-293 ATXN2-luciferase reporter, luminescence, 24 h | Potency, µM (highest dose often 57 µM), actives largely listed as inhibitors; also: nearly all actives have a fitted effect of over 55% in size
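ATXN2-luciferase reporter cells (luciferase flanked by upstream and downstream ATXN2 gene portions) were treated 24 h at 37 °C with compounds at up to 57 uM. SteadyGlo luminescence gave expression; GF-AFC fluorescence gave viability.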
TDP1 cell CPT – DT40-hTDP1 cell growth loss with CPT; chicken DT40 Tdp1-/-;hTDP1 cells + 20 nM CPT, ATP luminescence, 48 h; 420,000 compounds, 12% hits; AID 686979; Potency, µM (series often up to 46.2 µM), most hits filed as inhibitors; also: nearly all actives have a fitted effect of over 55% in size
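Chicken DT40 Tdp1-/- cells complemented with human TDP1, 400 cells/well, exposed to compounds plus 20 nM camptothecin for at least 48 h at 37 C; viability read as ATP content by CellTiter-Glo luminescence.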
ATXN viability – viability counter-screen for ATXN expression inhibitors | S2 cells (HEK-293 line with an ATXN2-luciferase reporter) viability, CellTiter-Fluor protease fluorescence, 24 h | Potency, µM (titrated, usually from 56.7 µM), usual class: cytotoxic | 400,000 compounds, 0.49% hits | AID 651635; also: nearly all actives have a fitted effect of over 40% in size
DT40 TDP1 no CPT – qHTS for Inhibitors of human tyrosyl-DNA phosphodiesterase 1 (TDP1): qHTS in cells in absence of CPT; Potency, µM (doses to about 46.2 µM), hits mostly inhibitors; 420,000 compounds, 15% hits; DT40 Tdp1-/- hTDP1 cells, no CPT, ATP luminescence, 48 h; also: nearly all actives have a fitted effect of over 55% in size
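Chicken DT40 Tdp1-/- cells stably complemented with human TDP1 were seeded at 400 cells/well with DMSO in place of 20 nM camptothecin. After compound pinning, cells grew at least 48 hr at 37 °C; viability read by CellTiter-Glo luminescence.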
HepG2 viability – counter-screen for TGF-b inhibitors: cytotoxicity in HepG2 cells. HepG2 CAGA-GFP viability, ATP luminescence, 18 h. Potency, µM (series often up to 46.1 µM), usual class: cytotoxic. 410,000 compounds, 0.76% hits
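CellTiter-Glo luminescence gave cytotoxicity after 18 hours at 37 degrees C. The cells were HepG2 CAGA-GFP in 1% FBS DMEM, stimulated with 500 pg/mL TGF-beta after compound addition. %Activity was normalised to no-cell wells (complete cell-killing) and DMSO (no toxicity), and curves were fitted and classified.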
TGFb inhibitor – inhibitors of TGF-b signaling; AID 588855; Potency, µM (top dose mostly 46.1 µM), most hits filed as inhibitors; 410,000 compounds, 1.2% hits; HepG2 CAGA-GFP TGF-b/SMAD3 reporter, GFP fluorescence, 18 h; TGF-beta stimulated, 500 pg/mL final; also: nearly all actives have a fitted effect of over 65% in size
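Smad-responsive CAGA-GFP expression was quantified in HEPG2 cells exposed to compounds and 500 pg/mL final TGF-beta for 18 h at 37 degrees C; unstimulated wells defined full inhibition.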
Hits are given with their value; – = inactive; ? = inconclusive; · = no result shown; ! = not confirmed by another sample; [ ] = another dose, or the depositor's remark. This is a sample that favours compounds with a hit; in the whole collection about 17% have one here. Calls follow the shape of the dose curve; as a rule, active = well fitted curve in the direction sought with a large enough effect; inconclusive = small, poorly fitted or top-dose-only effect, or another doubt; inactive = no such curve, though single readings can be large; an effect the other way counts as inactive or inconclusive.

SMILES	ATXN2 expr inh	TDP1 cell CPT	ATXN viability	DT40 TDP1 no CPT	HepG2 viability	TGFb inhibitor
CCCCC1=CC2=CC(=O)C(C)(OC(=O)CC)C(=O)C2=CN1CCc1c[nH]c2ccccc12 (stereo not drawn)	–	?	–	16µM	–	–
COc1ccc(Cl)cc1C(=O)NCC(c1ccc(N(C)C)cc1)N1CCOCC1 (stereo not drawn)	·	?	·	16.4µM	–	–
CCOC(=O)C(=O)N(C)c1c(CC)nc2c(OCc3ccc(OC(F)F)cc3)cccn12	–	?	–	–	–	–
COc1ccccc1/C=C/c1ccc2ccccc2n1	·	?	·	16µM	–	–
Cc1cccc(NC2=CC(c3cccc(Br)c3)N(c3cccc(C)c3)C2=O)c1 (stereo not drawn)	–	?	–	8.2µM	–	–
CC(=O)Nc1ccc(NC(=O)C2CCCN2S(=O)(=O)c2cccc3nsnc23)cc1 (stereo not drawn)	–	–	–	–	–	–
Cc1ccc(C2=C(O)C(=O)C(c3ccc(C)cc3)=C(O)C2=O)cc1	–	?	–	11.6µM	–	–
CCN(CC)CCOC(=O)c1ccc(Nc2c3c(nc4ccccc24)CCC3)cc1	?	?	20µM	18.4µM	–	?
O=C(Nc1cccnc1)c1ccc2ccccc2c1O	–	–	–	13µM	–	–
CCCNc1nc2c(c(=O)n(C)c(=O)n2C)n1CCC(C)C	–	16.4µM	–	16.4µM	–	–
COc1cccc(C(=O)Nc2ccc(-n3nncc3-c3ccccc3)cc2)c1OC	·	–	·	–	–	–
COc1ccc2cc3c(N)nn(C(=O)c4ccccc4Cl)c3nc2c1	–	1.6µM	?	?	–	?
COc1ccc2cc(-c3nc(Cl)c4c5c(sc4n3)CCCC5)c(=O)oc2c1	–	–	·	–	–	–
CC1(NC(=O)NCc2ccco2)CCS(=O)(=O)C1 (stereo not drawn)	·	–	–	–	–	–
Cc1cc(N2CCN(c3ccccc3)CC2)n2ncnc2n1	–	–	?	?	–	–
Cc1ccc(CNS(=O)(=O)c2cc3c(cc2Cl)NC(=O)CO3)o1	·	?	·	?	–	–
COc1ccc(-n2c3c(cc(-c4nc(-c5ccc(Cl)cc5)cs4)c2=O)C(=O)CC(C)(C)C3)cc1	–	–	–	–	–	–
CCN(CC)CCOC(=O)c1ccc(NC(=O)c2nn(C)c3c2COc2ccccc2-3)cc1	·	4.1µM	·	3.3µM	–	–
COc1ccc(CCNC(=O)c2ccc(Cn3c(=O)c4ccccc4n(Cc4cc(C)ccc4C)c3=O)cc2)cc1OC	–	–	–	?	–	–
O=C(Cn1c(=O)n(CCc2ccccc2)c(=O)c2c3c(sc21)CCCC3)Nc1ccc(F)c(F)c1	–	?	–	?	–	–
O=S(=O)(N=Cc1c(O)ccc2ccccc12)c1cccs1	–	·	·	·	·	·
COc1ccc(C(=O)N2CCN(S(=O)(=O)c3ccc(Br)cc3)CC2)cc1	–	18.4µM	–	?	–	–
CN(C)c1ccc(/C=C\C=C/c2ccnc3ccccc23)cc1	·	0.079µM	·	0.1µM	–	8.9µM
CCc1ccc2oc(C(=O)Nc3ccccc3OC)cc(=O)c2c1	–	–	–	–	–	–
CCOCCCn1c(=N)c(C(=O)NC2CCCC2)cc2c(=O)n3cc(C)ccc3nc21	–	–	·	–	–	–
SMILES	ATXN2 expr inh	TDP1 cell CPT	ATXN viability	DT40 TDP1 no CPT	HepG2 viability	TGFb inhibitor
Oc1cccc2c(CC(O)c3c[nH]c4ccccc34)ccnc12 (stereo not drawn)	·	?	·	11µM	–	?
CC(C)N(C)c1ncnc2c1ncn2[C@H]1CN(Cc2ccc3c(c2)OCO3)C[C@@H](CO)O1	–	–	–	?	–	–
c1ccc(COc2ncnc3c2ncn3CCCN2CCN(Cc3cccc4ccccc34)CC2)cc1	22.4µM	?	?	9.2µM	–	?
CCOC(=O)c1[nH]c(C=O)c(C(=O)OCC)c1C	–	0.65µM	?	0.65µM	–	–
CN1C(C(=O)c2ccccc2)=C(NC(=O)c2ccc(F)cc2)c2ccccc2S1(=O)=O	–	?	–	?	–	–
COc1cc2ccccc2cc1C(=O)Nc1ccc(Cl)c(-c2nc3ccccc3o2)c1	–	?	–	23µM	–	–
